Sampled rows, rich in hits. Any-hit rate of the full collection: about 17%.
HepG2 viability: HepG2 cytotoxicity, counter-screen for TGF-b inhibitors; Potency, µM (highest dose often 46.1 µM), without a hit: at the top dose activity change, negative = cytotoxicity, actives largely listed as cytotoxic; HepG2 CAGA-GFP viability, ATP luminescence, 18 h; hit rate 0.76% among 410,000
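HepG2 CAGA-GFP cells (1000/well, DMEM with 1% FBS) received compound, then TGF-beta at 500 pg/mL final, and were incubated 18 hours at 37 degrees C. Viability was read by CellTiter-Glo luminescence. Media-only wells were set as complete cell-killing and DMSO as no toxicity.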
HT1080 IDH1KD tx: kills HT-1080 cells with IDH1 knockdown | HT-1080 IDH1 knockdown viability, ATP luminescence, 48 h | Potency, µM (top dose mostly 46.1 µM), without a hit: at the highest dose activity, negative = toxicity, most hits filed as cytotoxic | hit rate 2% among 360,000 | AID 686971;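 note: 0% = DMSO wells and -100% = cell-free medium wells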
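After a 2 h attachment period, IDH1KD HT-1080 cells took pin-transferred compound for 48 h at 37 °C; ATP-based luminescence after 10 min room-temperature reagent incubation reported viability.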
HT1080NT lethal: kills 2HG-producing HT-1080-NT fibrosarcoma cells | Potency, µM (doses to about 46.1 µM), without a hit: at the highest dose activity, negative = less viability, most hits filed as cytotoxic | hit rate 1.6% among 360,000 | AID 686970 | HT-1080-NT fibrosarcoma viability, CellTiter-Glo ATP luminescence, 48 h;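 note: NT is the 2HG producing partner of a matched IDH1 knockdown line; 0% = DMSO-treated cells and -100% = media-only wells without cells; nearly all actives have a fitted effect of over 55% in size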
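Toxicity toward the 2HG-producing NT line was scored as %Activity, normalised to DMSO and no-cell wells, from CellTiter-Glo luminescence after 48 hours' treatment.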
DT40 TDP1 no CPT: qHTS for Inhibitors of human tyrosyl-DNA phosphodiesterase 1 (TDP1): qHTS in cells in absence of CPT | DT40 Tdp1-/- hTDP1 cells, no CPT, ATP luminescence, 48 h | Potency, µM (titrated, usually from 46.2 µM), for the others: top-dose activity change, negative = growth inhibition, hits mostly inhibitors | hit rate 15% among 420,000 | AID 686978, 2013; note: % is set by controls: 0 for no effect and ±100 for the full control effect; nearly all actives have a fitted effect of over 55% in size
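Camptothecin absent (DMSO only). Human TDP1-complemented DT40 knockout cells, 400 cells/well, 37 °C for minimum 48 hr; ATP measured via CellTiter-Glo, 30 min dark incubation, luminescence.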
TDP1 cell CPT: DT40-hTDP1 cell growth loss with CPT; chicken DT40 Tdp1-/-;hTDP1 cells + 20 nM CPT, ATP luminescence, 48 h; Potency, µM (doses to about 46.2 µM), without a hit: at the top dose activity change, negative = growth inhibition, usual class: inhibitors; hit rate 12% among 420,000; AID 686979; note: % is set by controls: 0 for no effect and ±100 for the full control effect; nearly all actives have a fitted effect of over 55% in size
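Cell growth measured by CellTiter-Glo luminescence after a minimum 48 h, 37 C compound exposure with 20 nM CPT in Tdp1-knockout DT40 cells stably expressing hTDP1, seeded 400/well; qHTS titration format.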
TGFb SMAD3 inh: TGF-b pathway inhibition | HepG2 CAGA-GFP TGF-b/SMAD3 reporter, GFP fluorescence, 18 h; TGF-beta stimulated, 500 pg/mL final | Potency, µM (titrated, usually from 46.1 µM), without a hit: at the top dose activity, negative = inhibition, actives largely listed as inhibitors | hit rate 1.2% among 410,000 | AID 588855; note: % is set by controls: 0 for no effect and ±100 for the full control effect; nearly all actives have a fitted effect of over 65% in size
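HEPG2 CAGA-GFP reporter cells (1000/well, DMEM with 1% FBS) received compounds, then recombinant TGF-beta at 500 pg/mL final for 18 hours at 37 degrees C. Per-cell GFP summed per well was normalised to unstimulated and stimulated DMSO controls before curve fitting.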
* = called active by the depositor; i = inactive; ? = inconclusive; nt = no result shown; [ ] = remark or other dose. Calls come from the whole dose curve; as a rule, active = well fitted curve in the direction sought with a large enough effect; inconclusive = small, poorly fitted or top-dose-only effect, or another doubt; inactive = no such curve, though single readings can be large; an effect the other way counts as inactive or inconclusive. Potency is the fitted concentration of half-maximal effect.

SMILES | HepG2 viability | HT1080 IDH1KD tx | HT1080NT lethal | DT40 TDP1 no CPT | TDP1 cell CPT | TGFb SMAD3 inh
COc1cccc(OCCNC(=O)CSc2ccc(C(F)(F)F)cc2[N+](=O)[O-])c1 | 0.8% | 3.3% | 1.7% | 14.6µM* | 14.6µM* | 0.0%
C[C@H](CO)N1C[C@H](C)[C@@H](CN(C)Cc2ccc(C(=O)O)cc2)OCc2cnnn2CCCC1=O | -19.9% | -0.3% | 3.2% | -1.4% | -2.3% | -4.9%
CCSc1ccc(-c2cc(NC=O)c3ncc(-c4cc(OC)c(OC)c(OC)c4)n3c2)cc1 | -20.3% | -23.3% | ? | ? | ? | -19.6%
COc1ccc(C(C#N)=C2C=CC(=NO)C=C2)cc1 | i | 10.3µM* | 14.6µM* | 10.3µM* | 5.17µM* | ?
COc1cccc(NC(=O)CN2C=NS(=O)(=O)c3ccccc32)c1 | -7.4% | nt | nt | -16.3% | -0.8% | -4.2%
CCc1ccc(/C=c2\s/c(=C\C(=O)C(C)(C)C)[nH]c2=O)cc1 | -88.4% | ? | ? | 23.1µM* | ? | ?
Cn1c(=O)c2cc(NC(=O)CCc3cccc(Cl)c3)ccc2n1Cc1cccc(C(F)(F)F)c1 | -38.3% | 9.4% | 28.2% | -24.5% | -20.4% | -11.8%
CC(=O)c1cc(F)c(N2CCN(C(=O)C(C)(C)C)CC2)cc1C | -14.9% | 10.8% | 10.9% | 20.6µM* | 20.6µM* | -4.0%
CCC(=O)N1CCc2cc(S(=O)(=O)NC(CC(C)C)C(=O)NCCc3ccccc3)ccc21 (stereo not drawn) | -14.0% | nt | nt | ? | ? | 5.4%
CN(C1CCCCC1)S(=O)(=O)c1ccc(F)c(C(=O)Nc2ccc(C(F)(F)F)cc2)c1 | -16.2% | nt | nt | 20.6µM* | 23.1µM* | ?
CCC(CC)NCC(O)COc1ccc(Br)cc1 (stereo not drawn) | -21.8% | -16.4% | -0.2% | 20.6µM* | ? | -6.2%
O=C(c1ccc2ccccc2n1)N(CCO)Cc1ccccc1 | -7.4% | 14.2% | 0.2% | -18.0% | -8.6% | -3.0%
Cc1ccc(S(=O)(=O)N2CCCCC2CCNC(=O)C(=O)NCC2CCCO2)cc1 (stereo not drawn) | 3.9% | -0.8% | -1.3% | -22.6% | ? | 1.9%
Cc1ccc(CNC(=O)CCc2nc3cccnc3n2Cc2ccccc2)cc1 | -19.5% | nt | nt | ? | 14.6µM* | -2.9%
CC(Sc1nc(NCc2ccccc2)nc(N(C)C)n1)C(=O)Nc1ccccc1 (stereo not drawn) | -17.1% | ? | ? | 20.6µM* | 23.1µM* | ?
COc1ccc(N2Cc3ccc(OC)c(OC)c3C2=O)cc1 | -7.2% | -11.6% | 2.4% | -6.6% | -3.6% | 3.6%
COc1cccc(CNC(=O)C2CCN(c3ncnc4c3nc3n4CCCCC3)CC2)c1 | -20.3% | -0.2% | 1.3% | ? | -28.6% | ?
CCOc1ccccc1NC(=O)c1ccccc1NS(C)(=O)=O | 0.3% | 11.0% | 0.3% | ? | -18.0% | 0.2%
COc1cc(CNC(=O)c2ccc3nc(Cc4ccccc4)oc3c2)cc(OC)c1OC | -41.3% | nt | nt | 2.59µM* | 6.51µM* | ?
CCCCCOCC1CC(C/C(C)=N/Nc2nc(-c3ccccc3)cs2)C(=O)O1 (stereo not drawn) | 7.9% | 4.8% | -2.0% | -8.6% | -4.8% | 6.5%
CC(NCC(O)COc1ccc(Br)cc1)c1ccccc1 (stereo not drawn) | -65.4% | ? | ? | ? | ? | ?
CCN1C(=O)[C@H]2[C@H]3CN=C(SC)N3[C@@](Cc3ccccc3)(C(=O)OC)[C@H]2C1=O | -0.9% | 7.8% | 5.9% | 9.7% | -4.9% | 9.3%
CC(=O)/C(=N/Nc1cccc(C)c1)N1CCOCC1 | -5.3% | ? | -5.3% | ? | 6.51µM* | 1.3%
O=C(COC(=O)Cn1cnc2ccccc21)Nc1cc(S(=O)(=O)N2CCOCC2)ccc1Cl | -0.7% | 13.5% | -0.4% | -14.3% | -5.5% | -5.2%
CC(/C=C/c1ccco1)=N/NC(=O)Cc1cccs1 | -4.7% | 5.4% | -0.2% | 3.98µM* | 7.08µM* | -6.8%
SMILES | HepG2 viability | HT1080 IDH1KD tx | HT1080NT lethal | DT40 TDP1 no CPT | TDP1 cell CPT | TGFb SMAD3 inh
COc1cccc(NC(=O)N2CCCC2C(=O)Nc2cc(C)ccc2OC)c1 (stereo not drawn) | 0.4% | 3.6% | 4.5% | 1.4% | 2.4% | 24.3%
CCOc1ccccc1N1CCN(C(=O)CC(C)C)CC1 | -4.3% | 16.3% | 14.2% | -13.9% | -12.2% | 1.2%
Oc1ccc(-c2nnc(SCC3CCCCC3)o2)cc1 | 11.2µM* | -12.8% | -0.2% | ? | ? | -28.6%
CCOC(=O)c1[nH]c2c(c1Cc1ccccc1)C(=O)CC(c1ccccc1)C2 (stereo not drawn) | -6.7% | nt | nt | 20.6µM* | 18.4µM* | -3.2%
CC(=O)OC(=C(OC(C)=O)c1ccccc1)c1ccccc1 | 4.6% | -1.1% | 12.9% | -5.2% | -29.8% | 0.0%
COC(=O)[C@]12CCCCC=C1N(Cc1ccccc1)C(=O)[C@H](CC(=O)NCc1ccccc1)C2 | nt | ? | -3.6% | ? | ? | nt
COC(C(=O)Nc1ccnn1C1CCN(Cc2ccccn2)CC1)c1ccccc1 (stereo not drawn) | -12.4% | 5.8% | 5.3% | -23.6% | 1.3% | 6.8%
COc1cccc(N2CCN(C(=O)Cn3ncc4c(=O)oc5ccccc5c43)CC2)c1 | -9.3% | nt | nt | 18.4µM* | 16.4µM* | -10.9%
CC1=C(C(=O)OCCOc2ccccc2)C(c2coc3ccccc3c2=O)C2=C(CCCC2=O)N1 (stereo not drawn) | 4.6% | 6.3% | 1.8% | ? | -13.4% | 14.5%
COc1ccc(CCNC(=O)c2cc(-c3ccc(C)cc3)nc3n[nH]c(-c4ccccc4)c23)cc1OC | -8.5% | nt | nt | -3.0% | -22.4% | -17.7%
O=C(Cc1ccsc1-c1ccccc1)NO | -1.4% | ? | ? | 20.6µM* | 25.9µM* | 12.4%
COc1ccc(CC(=O)Nc2ccc3nc(Nc4ccc(OC)cc4)cc(C)c3c2)cc1 | -34.9% | nt | nt | 23.1µM* | ? | ?
C=CCNC(=O)NC(=O)COC(=O)CC(NC(N)=O)c1ccc(Cl)cc1 (stereo not drawn) | 3.8% | 9.8% | 7.9% | ? | -15.4% | -7.8%
COC(C(=O)N/N=C/c1ccc(OCC(=O)N2CCOCC2)cc1)c1ccccc1 (stereo not drawn) | -0.7% | -0.6% | 14.3% | -6.0% | 8.0% | 10.1%

Assay outcomes: PubChem, National Center for Advancing Translational Sciences (NCATS)
